# Compounds with a hit are over-represented: about 2.1% of the library has one in this group of screens.
# PLC-gamma1 inh = inhibitors of human phospholipase C gamma1; P19174; purified PLC-gamma1, fluorogenic substrate, fluorescence; inhibition, % at 12.2 µM; 370,000 tested, 0.84% active; AID 720700; in the data active = inhibition above about 9.5%
# ADAM10 inh = inhibitors of human ADAM10. O14672. recombinant ADAM10, EDANS/DABCYL FRET peptide cleavage, 3 h. inhibition, % at 7 µM. 370,000 tested, 0.62% active. AID 720582;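 active = inhibition above a per-campaign cutoff equal to the mean of compounds falling between control-based bounds plus 3 SD, cut at about 20% in these data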;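 note: 0% = DMSO wells while the 100% control is not disclosed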
# Rce1 inhib = yeast Ras-converting enzyme inhibition; AID 2563; yeast membranes, quenched prenylated peptide cleavage fluorescence; Q03530; calls only; 290,000 tested, 0.27% active;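 active = fall in fluorescence gain of 50% or more versus controls, with final raw signal at or below 3038400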;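 note: plate controls were neutral control wells for no effect and wells lacking membranes for full effect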
# ADAM17 inh = ADAM17 inhibition, QFRET primary screen. P78536. recombinant ADAM17, EDANS/DABCYL FRET peptide cleavage. inhibition, % at 6.95 µM. 370,000 tested, 0.83% active. AID 720648;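 active = inhibition above the mean of compounds lying between control limits plus 3 SD, set per campaign, cut at about 8.5% in these data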;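 note: 0% = DMSO-only wells as the low control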
# Target sequence (P78536 215-824 limits assumed): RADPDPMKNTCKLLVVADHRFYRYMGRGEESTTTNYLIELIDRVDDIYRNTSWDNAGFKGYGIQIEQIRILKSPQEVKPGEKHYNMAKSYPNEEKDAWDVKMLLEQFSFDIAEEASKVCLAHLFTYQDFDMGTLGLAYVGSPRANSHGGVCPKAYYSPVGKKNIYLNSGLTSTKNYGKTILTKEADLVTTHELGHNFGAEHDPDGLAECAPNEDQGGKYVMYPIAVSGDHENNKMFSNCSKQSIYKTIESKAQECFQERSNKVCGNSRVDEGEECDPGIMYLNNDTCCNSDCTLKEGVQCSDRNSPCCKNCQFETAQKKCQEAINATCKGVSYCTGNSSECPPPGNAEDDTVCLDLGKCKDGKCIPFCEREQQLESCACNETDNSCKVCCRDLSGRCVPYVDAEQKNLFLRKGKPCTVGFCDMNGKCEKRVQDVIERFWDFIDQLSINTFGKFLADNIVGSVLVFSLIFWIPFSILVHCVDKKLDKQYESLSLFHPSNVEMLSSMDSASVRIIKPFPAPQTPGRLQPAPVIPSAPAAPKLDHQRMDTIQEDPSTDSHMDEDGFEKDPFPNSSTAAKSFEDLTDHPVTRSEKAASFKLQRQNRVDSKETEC
# PLC-beta3 inh = inhibitors of human phospholipase C beta3 | Q01970 | Purified PLC-beta3, fluorogenic substrate, fluorescence | inhibition, % at 12.2 µM | 370,000 tested, 0.18% active; in the data active = inhibition above about 11%;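 note: 0% = median of compound wells on plate and 100% = full blocker control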
# Numbers without * were called inactive; i = inactive; / = no result shown; + = active, no number; ! = a repeat was not active.
SMILES,PLC-gamma1 inh,ADAM10 inh,Rce1 inhib,ADAM17 inh,PLC-beta3 inh
CS(=O)(=O)Cc1ccc(C(=O)N(CCc2ccccc2)Cc2ccccc2)cc1,0,-1,+,1,-3
CCCCCn1c(N2CCC(Cc3ccccc3)CC2)nc2c1c(=O)[nH]c(=O)n2C,/,/,i,/,/
CN(C)c1ccc(/C=N/NC(=O)CNC(=O)c2ccco2)cc1,-29,-197,+,-62,-46
COc1ccc(C(=S)N2CCCCCC2)cc1,9.9*,2,i,-2,2
O=C(COc1ccccc1)NCCSCc1ccc(Cl)cc1,0,0,i,8.6*,0
CC1(C)Oc2ccc(C(=O)NC3CCCC3)cc2NC1=O,0,-3,/,1,2
CC(C)c1ccc(OCCCN2CCC(C(O)(c3ccccc3)c3ccccc3)CC2)cc1,7,12,/,3,6
COc1ccc(NC(=O)N(C)C[C@H]2Oc3c(NC(=O)Nc4ccc(C(F)(F)F)cc4)cccc3C(=O)N([C@H](C)CO)C[C@@H]2C)cc1,2,19,/,9.9*,4
CN(Cc1nc(-c2ccncc2)no1)S(=O)(=O)c1ccccc1,-1,3,i,-7,1
CN1OC[C@@H]2CN(S(=O)(=O)c3cc(Cl)cc(Cl)c3)[C@H](c3ccc(-c4ccc(C#N)cc4)cc3)C[C@@H]21,5,-10,/,-4,0
O=C(O)c1cc2c(ccc3ccccc32)oc1=O,-412,i,+,i,i
CC(C)Oc1ccc(F)cc1-c1cc(C(=O)Nc2ccc(C(C)(C)C)cc2)[nH]n1,1,-9,/,-4,0
COC(=O)C1=CC(=O)C=C(OC)[C@@]12Oc1cc(C)cc(OC)c1C2=O,-6,-15,/,-8,-6
CCn1c(COc2ccc(Cl)cc2)nnc1SCc1ccc(C#N)cc1,7,7,i,3,2
O=C(CCn1c(=S)oc2ccccc21)Nc1cccc(F)c1,1,1,/,0,0
Brc1ccc(-c2csc(N3CCNCC3)n2)cc1,3,4,/,1,1
Cc1ccc(NC(=S)Nc2cc(-c3ccccc3)[nH]n2)cc1Cl,2,16,i,4,3
C[C@H]1[C@H](c2ccccc2)C[C@@H](C(=O)O)C1(C)C,1,7,i,3,0
Cc1ccc(S(=O)(=O)N2CCN(C(=O)CSc3ccc(Cl)cc3)CC2)cc1,4,11,i,1,3
COC[C@H]1CCCN1c1ccc2c(c1)OCCCN(C1CC1)S2(=O)=O,-1,3,/,0,0
O=c1oc(CCO)cc2ccc(Br)cc12,-2,-17,/,-5,-2
Cc1nn(-c2cc(N3CCCCC3)ccc2[N+](=O)[O-])c(=O)c2ccccc12,1,-1,i,-2,5
CO/N=C/c1ccc(N2CCN(C(=O)c3ccc(Cl)cc3Cl)CC2)c([N+](=O)[O-])c1,8,20*,i,7,2
Cc1c(NC(=O)[C@@H](NC(=O)c2ccc(Cl)c([N+](=O)[O-])c2)C(C)C)c(=O)n(-c2ccccc2)n1C,1,-4,/,0,4
C=CC[C@@H](CC(=O)N[C@@H](CO)Cc1ccccc1)C(=O)N[C@@H](COC(=O)[C@@H](CC=C)CC(=O)OC(C)(C)C)Cc1c[nH]c2ccccc12,-3,9,/,5,0
SMILES,PLC-gamma1 inh,ADAM10 inh,Rce1 inhib,ADAM17 inh,PLC-beta3 inh
O=C1CCCN1CC(O)CS(=O)(=O)c1ccccc1 (configuration not stated),6,8,+,2,3
CCN(CC)C(=O)C1=C(C)N(Cc2ccc(F)cc2)C(=O)C(CC(=O)NCCCCc2ccccc2)C1 (configuration not stated),-1,-23,/,1,-4
Cc1cccc(Cn2nc(C(C)(C)C)cc2C(=O)Nc2ccc(F)cc2)c1,5,25*,i,9.0*,-4
CCC1CCC/C1=N\NC(=O)c1ccccc1C (configuration not stated),10*,6,i,8,7
CC(C)Cn1c(=O)c2c(nc3n2CC(C)CN3Cc2ccccc2)n(C)c1=O (configuration not stated),-1,-3,i,-3,-2
Cc1cccc(COCC(Cc2ccccc2)N2CCN(C(=O)c3ccc(Cl)c(Cl)c3)CCC2=O)c1 (configuration not stated),4,28*,i,6,4
Cc1ccc(S(=O)(=O)Cc2cn3cccnc3n2)cc1,-243,i,+,-228,-311

# Compound activity from PubChem BioAssay.
